# How the values were obtained:
# Experiment in all cases: PBM binding z-score (relative to random genomic background probes); higher = stronger binding; sequences stand for … in GC…GCGATTGACAGCGTAGAATGAAGG
# [1] = test system: RARb homodimer (NR concentration 270 nM)
# Method in brief: (§1)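 Binding z-scores were set against random background probes. The data came from custom Agilent 4×180K protein-binding microarrays carrying double-stranded probes with 34-nt variable regions, incubated 1 h with ligand-free nuclear receptor dimers. Partner-specific antibodies detected binding, and scanned fluorescence was regression-normalized.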
# [2] = test system: RARg:RXRa (NR concentration 270 nM, RXRa partner concentration 90 nM)
# Method in brief: as §1
# [3] = test system: RARg homodimer (NR concentration 270 nM)
# Method in brief: as §1
# [4] = test system: RXRa DBDmut IVT, anti-RXR (DBD mutation: RXRa K156A/R161A, NR concentration 90 nM)
# Method in brief: as §1
# [5] = test system: RXRa homodimer (NR concentration 180 nM)
# Method in brief: as §1
# [6] = test system: THRa:RXRa (NR concentration 90 nM, RXRa partner concentration 90 nM)
# Method in brief: as §1
# [7] = test system: THRa homodimer (NR concentration 90 nM)
# Method in brief: as §1
# [8] = test system: VDR:RXRa (NR concentration 270 nM, RXRa partner concentration 90 nM)
# Method in brief: as §1
# [9] = test system: VDR homodimer (NR concentration 270 nM)
# Method in brief: as §1
Sequence,PBM binding z-score [1],PBM binding z-score [2],PBM binding z-score [3],PBM binding z-score [4],PBM binding z-score [5],PBM binding z-score [6],PBM binding z-score [7],PBM binding z-score [8],PBM binding z-score [9]
CAAACTAGGTCACAGAGGTCAAAGTGCGTGCGTA,5.64,7.46,7.84,3.65,7.66,4.92,3.02,8.02,6.01
ATCTCTGGGTAACCAAGTTCAGTGAATGCCGAAC,1.28,0.665,0.596,0.665,0.412,1.46,0.335,4.32,2.64
CCTACTGGGCCATCAGGTCTTTGATATCAACGTT,0.24,-0.0925,-0.00289,-0.126,-0.274,0.487,0.437,-0.244,-0.123
AGAACGAGGGCACGCTGAGGTGATAGCAGAGTAG,1.66,2.8,2.65,1.51,1.77,3.45,1.21,1.78,1.04
ATCGAAAGGTCGAAGGTGAGAATACCCACCCGAA,2.62,4.34,4.24,1.42,5.85,2.23,-0.0436,2.7,0.515
AGTCAAAGTTCACTACGTAACGTAAGATTCAGCT,3.36,4.55,5.09,4,3.76,1.4,-0.394,3.72,3.71
CGAACTAGGTCAGGACAGGACAGTGAAGGATGAT,2.54,2.87,4.34,0.359,1.59,3.71,1.28,0.943,-0.189
TCATATAGGTAAAGGAGAAAGTCGAACGATATGA,-0.643,0.547,0.358,0.825,0.676,-0.227,-0.866,0.392,-0.11
TCTATTAGTTGAAGGGCAACTGACGAGTCCGTTT,1.26,0.617,0.548,1.49,0.829,0.242,-0.0338,0.937,1.4
CCAGACATGTGAGAAGGTAACTCAGCCTCGATTA,0.158,-0.0792,0.231,0.753,0.09,-0.0389,0.447,-0.439,0.382
TCTTGTAGATCAATAGAGGTTAAGAGAGTGCGCT,1.02,0.864,0.443,0.589,1.46,2.56,-0.485,2.79,0.473
GCTAGCAGGCTATTTGGGTCACTCAATGACGGGC,1.63,0.682,0.795,-0.21,0.76,1.81,0.905,0.0221,-0.158
ATACCAATGTGATCGTGAGGTCGTTGATACTAAC,0.979,0.681,0.227,0.777,1.06,2.45,2.24,1.62,2.83
CTCGAAAGGTCGGTTGAGGTGAGGATACGGATAA,2.54,3.23,2.94,0.698,2.43,5.04,2.21,2.29,0.231
TCTCGGAAGACACGAAAGGTCAGAGCTCGACATC,4.18,4.01,4.27,1.06,4.27,2.58,0.266,2.55,0.21
ATAACGAGGGCAATGAGTTGATAGCACGGGTGGC,0.877,1.46,1.73,1.84,1.07,0.969,-0.389,4.89,3.01
TGAATGAGGCTAAAGATCAGGGAACGTGGCGTCG,-0.821,-0.0145,0.0972,-0.642,0.184,0.0902,-1.04,-0.503,-0.642
ATCTCTAGGTAAAGATAGTTCAGTGTATGCAAAT,1.22,0.725,0.952,0.412,0.465,1.05,0.467,0.93,0.96
CGAACGAGGGCATGAGTTGATAACAAATGCCGAT,0.641,1.37,1.59,2.64,1.05,1.19,-0.0778,1.04,1.48
TGAATGAGGTTAAAAGATCAGGGAACGTTGCAAA,0.578,2.56,1.18,0.605,2.79,1.83,-0.00624,1.45,0.327
ATACCAAGGTGATCGTGCGGTCGTTGATACTAAC,0.887,0.886,0.233,-0.0167,0.159,1.23,0.424,0.18,0.302
TCGAGTAGGTTACCAATGGGGCATTCAGCTTTCT,0.636,1.2,0.445,0.401,0.5,0.261,-0.612,0.0745,-0.59
TCTTGTAGATCAACCAGGTTAAGAAAGCCTGAGT,0.615,0.0614,-0.146,0.718,0.38,0.777,0.123,1.04,0.207
ATATGTAGGTTATCGGGCCATTCAGTTTGCGCAT,1.07,0.874,0.93,0.832,0.911,1.24,0.971,1.14,1.34
TCTAGCAGGCCAGAGGGTCACGCAAGAGGTACGG,3.37,3.78,3.41,-0.273,4.06,2.33,-0.0703,2.52,0.674
CCTTACGGGTCACTCACAGGTTATAGCATTTGGA,3.65,5.9,4.5,2.04,4.75,3.07,0.529,3.6,1.28

Sequence,PBM binding z-score [1],PBM binding z-score [2],PBM binding z-score [3],PBM binding z-score [4],PBM binding z-score [5],PBM binding z-score [6],PBM binding z-score [7],PBM binding z-score [8],PBM binding z-score [9]
TCATATAGGTAAATGCTGGGTGAAAGTCCGATCT,0.617,0.24,0.16,1.48,0.693,0.785,0.692,0.641,0.384
CGTCAATGTTCAACTAAGGTAACGTAAAGCACGC,0.643,0.459,0.531,0.651,0.456,3.46,2.04,0.565,0.309
TTACCAAGGTGAGCGGAGGTCGTTGATCCAACTC,1.72,1.31,1.18,-0.227,1.44,3.73,0.656,3.36,0.886
ATATGTAGGTTAGCTGGGGTCATTAAGACTAGGC,3.6,3.87,3.03,1.83,5.15,5.26,3,5.83,4.98
CAAACTATGTCAAAGGTCAAAGTCGAGCCAACCA,5.04,7.01,6.39,1.75,8.43,3.81,1.14,5.41,2.88
ATCGAGAGGTCGACGAGGTGAGTATACACCGTTT,1.94,3.1,2.85,1.07,3.46,3.58,0.777,4.87,1.52
TCCCGGAGGACACGAAGGTCAGAGCTTTCCAGAG,3.55,3.07,3.74,0.527,1.59,2.83,1.17,2.15,1.11
TCTATTAGTTGAAGGGCAACCCACGAGTCCGTTT,1.55,0.894,0.882,1.69,0.809,0.474,0.28,1.1,1.81
AGAATTAGGTTAAGATCAGGGAAACAGAATACAT,0.701,1.04,1.09,-0.0806,0.853,1.35,0.656,0.418,0.432
CCTAGTTGCTCAGGAGGTCACACACCGGATATGA,4.04,4.26,3.65,1.26,4.71,3.75,2.69,3.76,2.65
CCTTACGGGTCACTGAAAGGTTATAGCATTTGGA,4.08,6.85,4.86,1.54,5.63,3.44,0.371,4.52,1.14
TCTGCTAGGTCAACGATCGTCAGCTAATCTGCTA,2.88,4.06,4.96,0.835,2.44,2.6,0.335,1.03,-0.498
TCGAGTAGCTTAGGGGCATTCAGAATGGCGTCGA,0.0653,-0.284,-0.446,0.27,0.216,0.657,-0.487,-0.202,0.282
ATTAGTTGGTCAGCTGAGGTCACACACAATTCGG,4.56,4.39,4.28,1.58,4.35,5.05,5.22,4.76,4.18
AGTCAAAGTTCAACTAGGTAACGTAAGATATGCT,3.9,5.82,6.57,4.34,4.89,3,0.196,4.61,4.09
TATACAGGGTCAAAGCCCAGAGTACGAATGTCGA,2.97,5.26,4.63,3.03,5.9,3.23,0.46,4.41,2.85
AGACAAAGTTCATCTAGGTAACGTAAGATATGCT,4.12,5.68,5.87,5.05,4.64,3.07,0.133,5.16,5.21
CGAACGAAGGCATGAGTTGATAGCAAATGCCGAT,-0.914,-0.373,-0.278,-0.249,-0.113,-0.643,-0.827,-0.373,-0.193
TCTAGTTGGCCACGGAGGTCACACACGACGGGTA,3.85,3.98,3.67,0.683,4.31,3.48,2.53,3.97,1.99
GCTATTAGTTAAAAGGGCAACCGAATGATTCTCG,2.21,1.08,1.32,0.572,0.904,0.641,-0.221,0.193,0.339
CGAACTAGGTCATTGACAGGACAGTGACTAGTAA,2.75,4.69,4.28,2.44,2.69,2.84,0.58,2.42,1.07
GCATATAGGTAATCCAAGGTGAAAGTCCGATTGT,0.964,0.387,0.453,0.551,0.399,4.57,1.35,0.373,0.0892
ATATGTAGGGTAAGGGTCATTCAGGTTGGTTCGC,4.19,4.59,3.27,2.16,5.38,3.68,2.68,5.59,5.02
CTTGAAAGGTCGGTTGAGGTGAGTATACGGATAA,2.58,2.6,2.68,1.35,2.5,4.93,1.42,2.66,0.867
ATCCCTAGGTAAGACTCAGTTCAGTGAAGAACGC,0.754,-0.0118,-0.0617,0.567,0.0289,0.832,1,1.05,1.07
CCTCAGAGGACAACAGGAGGTCAGAGCTGCCAGA,3.94,4.09,4.83,1.36,2.06,2.79,0.791,2.34,1.29

# From the supplement of paper PMC6555819
